D1 PAM = Potentiators of Human D1 Dopamine Receptor: qHTS; D(1A) dopamine receptor (Homo sapiens), P21728; HEK293 TREx D1 cells, calcium flux, dopamine EC20 potentiation; potentiation, % at 10 µM; actives 0.036% (n = 360,000); AID 504651, 2011; in the data active = potentiation above about 30%
Target sequence (P21728 whole entry, looked up): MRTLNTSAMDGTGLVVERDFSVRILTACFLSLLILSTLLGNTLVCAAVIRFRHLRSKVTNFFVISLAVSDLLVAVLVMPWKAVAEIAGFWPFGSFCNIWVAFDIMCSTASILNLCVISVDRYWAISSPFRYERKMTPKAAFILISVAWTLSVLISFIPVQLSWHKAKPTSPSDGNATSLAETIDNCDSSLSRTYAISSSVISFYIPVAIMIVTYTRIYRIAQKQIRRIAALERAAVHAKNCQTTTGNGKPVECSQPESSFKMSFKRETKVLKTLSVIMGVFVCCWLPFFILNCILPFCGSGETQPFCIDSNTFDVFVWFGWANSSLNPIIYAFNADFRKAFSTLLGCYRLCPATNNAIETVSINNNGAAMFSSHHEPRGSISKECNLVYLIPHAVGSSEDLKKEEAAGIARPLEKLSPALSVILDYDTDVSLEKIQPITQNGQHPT
TRHR agonist = qHTS for Small Molecule Agonists and Allosteric Enhancers of Human TRH Receptor: Primary Screen for Agonists; Thyrotropin-releasing hormone receptor (Homo sapiens), P34981; TRHR cells, calcium flux fluo-8, FDSS agonist mode; activation, % at 2 µM; actives 0.18% (n = 360,000); AID 493084, 2011
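Agonist-mode FDSS calcium read (Ex 480/Em 530, 1 s cycles) in 1536-well TRHR cells with fluo-8 dye, after 10-cycle baseline and 23 nL compound addition; TRH at EC20 (10 nM final) added afterwards for the enhancer phase.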
TRHR PAM = qHTS for Small Molecule Agonists and Allosteric Enhancers of Human TRH Receptor: Primary Screen for Enhancers | TRHR cells, fluo-8 calcium fluorescence, EC20 TRH enhancement | enhancement, % at 2 µM | actives 0.66% (n = 360,000) | AID 493056, 2011; in the data active = enhancement above about 30%
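TRHR-expressing cells loaded with fluo-8 calcium dye were read kinetically (ex 480/em 530) during compound addition, then stimulated with an EC20 of TRH (10 nM final). Enhancement of the Gq-mediated intracellular calcium response was scored.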
D1 agonist = Allosteric Agonists of the Human D1 Dopamine Receptor: qHTS | HEK293 T-REx D1 cells, calcium flux, agonist mode | activation, % at 2 µM | actives 1% (n = 360,000) | AID 504660, 2011
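Agonism was scored from calcium flux recorded over 180 s (1 read/s) after pintool compound addition, following a 10-cycle baseline. Cells were inducible force-coupled HEK293 TREx D1, plated overnight at 30 C and loaded with no-wash calcium dye.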
D1 antagonist = Antagonist of Human D 1 Dopamine Receptor: qHTS | HEK293 TREx D1 cells, calcium flux, dopamine EC80; active compounds read low | D(1A) dopamine receptor (Homo sapiens), P21728 | actives 3.2% (n = 360,000) | AID 504652, 2011 | activity change, negative = inhibition, % at 10 µM; in the data active = activity change below about -30%
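Inducible Hek293 Trex D1 cells (tetracycline, overnight, 30 C). Calcium dye 30–90 min RT. Antagonist mode: EC80 dopamine added after 180 s compound read.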
Numbers stand for hits; - = inactive; . = not tested or not shown; ! = a repeat was not active. Shown are actives, neighbours in structure and some others; about 4.6% of the full set was active somewhere. Rule as the data show it, unless noted: active = activation above about 30%; inactive = the rest.

SMILES	D1 PAM	TRHR agonist	TRHR PAM	D1 agonist	D1 antagonist
O=C(Nc1nnc(-c2ccc3c(c2)CCCC3)o1)c1ccc(Cl)cc1Cl	-	-	-	36	-
COc1ccccc1CNC(=O)c1cnc2sc(N3CCCCCC3)nn2c1=O	-	-	-	-	-
CCC(CO)Nc1ncnc2c1cnn2-c1ccc(Cl)cc1 (stereo unspecified)	-	-	-	-	-
CCOCc1c(C(=O)Nc2ccc3nc(N4CCOCC4)sc3c2)oc2ccccc12	-	-	-	-	-32
Cc1cc(NC(=O)/C=C/c2ccc(F)cc2)n(-c2nc3ccccc3[nH]2)n1	-	-	-	-	-36
COc1ccc(-c2cn3c(n2)sc2cc(C(=O)Nc4ccc(C)c(Cl)c4)ccc23)cc1	-	-	-	-	-
COc1ccc(N2C(=O)c3ccccc3NC2c2ccc(OC)c(Cn3cc([N+](=O)[O-])cn3)c2)cc1 (stereo unspecified)	-	-	-	-	-38
CCS(=O)(=O)c1nc(S(=O)(=O)c2ccc(C)cc2)c(NCCN2CCOCC2)s1	-	-	-	-	-
CSc1cccc(NC(=S)N2CCCN(Cc3ccccc3F)C2)c1	-	-	-	-	-
CCOc1ccccc1N1CCN(S(=O)(=O)CC)CC1	-	-	-	-	-
O=C(CN1CCCCCCC1)N/N=C/c1ccc([N+](=O)[O-])o1	-	-	-	-	-
COc1ccc(NC(=O)CSc2nc3sc(C)cc3c(=O)n2C)cc1	-	-	-	-	-33.8
Cc1ccc(S(=O)(=O)N(C)c2ccc(OC(C)C(=O)N3CCCC3)cc2)cc1C (stereo unspecified)	-	-	-	-	-
CN(c1ccc(OCC(=O)OCC(=O)Nc2ccccc2F)cc1)S(=O)(=O)c1cccs1	-	-	-	36	-40
CN1CCc2c(sc3c2C(=O)NC(c2ccc(OC(=O)c4ccccc4)cc2)N3)C1 (stereo unspecified)	-	-	-	114	-
Cc1ccc(C(=O)Nc2ccccc2[N+](=O)[O-])cc1S(=O)(=O)N1CCOCC1	-	-	-	-	-33.9
CCC1CCCCN1S(=O)(=O)c1ccc2c(c1)CCN2C(C)=O (stereo unspecified)	-	-	-	-	-
CC(C)(C)C(=O)N1CCN(c2ccc(NC(=O)c3ccc([N+](=O)[O-])o3)cc2)CC1	-	-	-	47.9	-
CCOc1ccc(CCNC(=O)COC(=O)c2ccc(C)s2)cc1OCC	-	-	-	-	-
CC(C)N(Cc1cnn(C)c1)Cc1nc(COc2ccccc2)no1	-	-	-	-	-
C=CC[C@H]1CC(C)=C[C@H](CC=C)N1C(=O)c1cc(COc2ccccc2SC)on1	-	-	-	40	-
S=C1NCN(Cc2ccco2)CN1	-	-	40.7	-	-
COc1ccc(-c2csc(C)n2)cc1	-	-	-	-	-
Cc1nc2cc(-c3cccc(F)c3)nn2c(C)c1CCC(=O)N1CCN(c2ccc(F)cc2)CC1	-	-	-	-	-
Cc1ccc(NC(=O)c2nc(S(C)(=O)=O)ncc2N(Cc2ccco2)Cc2ccco2)cc1C	-	-	-	-	-
SMILES	D1 PAM	TRHR agonist	TRHR PAM	D1 agonist	D1 antagonist
Cc1ccc(Cl)cc1N1CCN(C(=O)C2CCN(S(=O)(=O)c3c(C)noc3/C=C/c3ccccc3F)CC2)CC1	-	-	-	-	-
CCCS(=O)(=O)c1nc(S(=O)(=O)c2ccc(C)cc2)c(NCCCN2CCOCC2)s1	-	-	-	-	-32
CC(C)Cc1nnc(NC(=O)Cc2cccs2)s1	-	-	-	-	-50
Cc1ccc(S(=O)(=O)c2c(N)n(CCN3CCOCC3)c3nc4ccccc4nc23)cc1C	-	-	-	-	-
NC(=O)C[n+]1cccc(CNC(=O)c2ccc(OC(F)F)cc2)c1	-	-	-	-	-30
CCC1=Nc2cc(C(=O)NCc3ccc(C)cc3)ccc2Sc2ccc(C)cc21	-	-	-	-	-
O=C(CN1C(=O)COc2ccc(Cl)cc21)Nc1cccc(C(=O)O)c1	-	-	-	-	-
CN(C)CCCNC(=S)NCC(c1ccc(Cl)cc1Cl)c1c[nH]c2ccccc12 (stereo unspecified)	-	-	-	61	-40
CCOC(=O)N1CCC(Nc2c(NCCCN(CC)Cc3ccccc3)c(=O)c2=O)CC1	.	-	-	-	-
CN1CCN(C(=O)c2ccc(CSc3ccc(Cl)cc3)cc2)CC1	-	-	-	-	-30
COc1ccc(CNc2ncnc3c2[nH]c2ccccc23)cc1	-	-	-	32.6	-41.6
CC(C)(C)c1ccc(S(=O)(=O)N(CCCN2CCOCC2)Cc2cccs2)cc1	-	-	-	-	-33.0
COc1cccc(-n2ccnc2SCC(=O)Nc2cccc3ccccc23)c1	-	-	-	-	-
CCC1CCCCN1CCCNC(=O)CN1C(=O)COc2ccc(S(=O)(=O)N3CCOCC3)cc21 (stereo unspecified)	-	-	-	-	-38
CCOC(=O)N1CCN(C(=O)CN(c2cc(C)ccc2OC)S(=O)(=O)c2ccc(C)cc2)CC1	-	-	-	-	-38
Cc1ccc(OCc2cc(C(=O)NCCn3cccn3)no2)cc1C	-	-	-	-	-
CCN(CC)CCNC(=O)c1ccc(NC(C)=O)cc1	-	-	-	-	-34.2!
O=C(CCOc1ccccc1)Nc1ccccc1[N+](=O)[O-]	-	-	-	-	-
Cc1cc(C)n2nc(SCC(=O)Nc3ccc(S(=O)(=O)N(C)C)cc3)nc2n1	-	-	-	-	-39
CCOc1ccc(C(=O)Nc2nnc(SCc3cc(=O)n4ccccc4n3)s2)cc1	-	-	-	-	-
COc1ccc(NC(=O)Nc2nnc(N(C)C3CCCCC3)s2)c(OC)c1	-	-	-	-	-
CCCNC(=O)c1onc(CSc2ccccn2)c1C(=O)NCCC	-	-	-	-	-37.5
O=C(Cn1ncc2c(=O)oc3ccccc3c21)NCCCN1CCCC1=O	-	-	-	-	-
O/N=C(/CCc1ccccc1)c1ccc2c(c1)OCCO2	-	-	-	-	-41
COc1ccc(OC)c(CNC(=O)CN2CC(C)Sc3ccccc32)c1 (stereo unspecified)	-	-	-	-	-
COC(=O)c1sc(=S)n(-c2cccc(Cl)c2)c1N	-	-	-	-	-33.6

Screens as filed in PubChem BioAssay.
